# Test results reported in PubChem BioAssay.
# Calls of active or inactive are those of the source.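 How the source made its calls, unless noted: active means inhibition above 20% together with a positive visual image hit; inconclusive means visual image hit but inhibition not above 20%; inactive means no visual image hit.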
# Experiments:
# [1] = inhibitors of TNFa-induced NFkB p65 translocation, primary screen, imaging, HUVEC, MLSMR starter and 10KST1 sets (AID 438); details: HUVEC TNFa-induced p65 nuclear translocation; cell count: measured here: nuclei count (cytotoxicity indicator), at 2.08 µM; inhibition: at 2 µM, stronger effect = higher value, 0% TNFa-plus-vehicle, 100% no-TNFa wells;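 further: compound added about 3h40 before a 20 min TNFalpha stimulation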;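 on inhibition: signal is the nuclear over cytoplasmic p65 intensity ratio per well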
# [2] = inhibitors of mutant huntingtin aggregation, primary screen, imaging, exon1htt(103Q)mCFP cells, high-content imaging (AID 483;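 active means visual image review flags a hit and inhibition of aggregation exceeds 20%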;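 further: compound exposure lasted 3 days before fixation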;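 on nuclei count: percent of the per-plate median nuclei count of sample wells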); details: exon1htt(103Q)mCFP cell line, aggregate imaging, at 2 µM; inhibition of aggregation: stronger effect = higher value; nuclei count: measured here: cell count, toxicity
# [3] = inhibitors of E-selectin induction by TNFa, primary screen, imaging, HUVEC, immunofluorescence, MLSMR starter and 10KST1 sets (AID 487;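 active means visually confirmed hit in the image check and inhibition above 20%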;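 on inhibition: signal is fraction of cell area covered by stained E-selectin grains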;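 on nuclei count: 100% = median nuclei count of all wells on the same plate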); details: HUVEC TNFalpha-induced E-selectin immunofluorescence imaging, at 2 µM; inhibition: stronger effect = higher value; nuclei count: measured here: cell number, toxicity
# [4] = biological target: Voltage-gated potassium channel subunit beta-2 (Rattus norvegicus) (UniProt P62483); assay: KvBeta enzyme negative modulators, primary screen, biochemical, NADPH fluorescence (AID 622;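 active means fluorescence slope higher than the sample average by over 3 SD, cut at about -0.22 in these data, passing the limit was not always enough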;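 further: slope of raw intensity against log time taken from 70 to 1610 s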); details: recombinant KvBeta, 4-cyanobenzaldehyde reduction, at 10 µM, stronger effect = higher value
# Voltage-gated potassium channel subunit beta-2 (Rattus norvegicus), sequence (P62483 whole entry, looked up): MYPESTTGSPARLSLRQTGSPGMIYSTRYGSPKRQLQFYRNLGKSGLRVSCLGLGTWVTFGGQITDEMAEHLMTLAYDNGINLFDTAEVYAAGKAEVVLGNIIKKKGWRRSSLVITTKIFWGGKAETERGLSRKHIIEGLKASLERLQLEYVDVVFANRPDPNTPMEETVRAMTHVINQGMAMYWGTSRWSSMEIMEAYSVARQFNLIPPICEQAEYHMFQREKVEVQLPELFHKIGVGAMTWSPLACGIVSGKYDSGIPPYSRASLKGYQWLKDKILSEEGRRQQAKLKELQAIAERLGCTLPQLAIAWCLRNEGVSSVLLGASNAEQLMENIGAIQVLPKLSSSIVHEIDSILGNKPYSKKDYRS
# [5] = biological target: Voltage-gated potassium channel subunit beta-2 (Rattus norvegicus) (UniProt P62483); assay: KvBeta positive modulators, primary screen, biochemical, NADPH fluorescence (AID 623;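 active means NADPH fluorescence slope more negative than the mean of all samples by about 3 SD, 99.7% confidence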;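 further: fluorescence intensity change per second fitted from 20 to 320 s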); details: Recombinant KvBeta, NADPH fluorescence decrease slope, 10 min; at 10 µM; stronger effect = lower value
# [6] = biological target: Alpha-2C adrenergic receptor (Homo sapiens) (UniProt P18825); assay: modulators of alpha2C/GIRK thallium flux, primary screen, cell-based, HEK293 alpha2C/GIRK1/2 (AID 624;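 active means fluorescence slope after compound addition differing from the mean of all screened samples at 99.7% confidence, in either direction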;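 further: slope of fluorescence ratio to pre-addition baseline per second over 15 to 24 s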); details: thallium flux BTC fluorescence, at 10 µM, actives lie on both sides
# Alpha-2C adrenergic receptor (Homo sapiens), sequence (P18825 whole entry, looked up): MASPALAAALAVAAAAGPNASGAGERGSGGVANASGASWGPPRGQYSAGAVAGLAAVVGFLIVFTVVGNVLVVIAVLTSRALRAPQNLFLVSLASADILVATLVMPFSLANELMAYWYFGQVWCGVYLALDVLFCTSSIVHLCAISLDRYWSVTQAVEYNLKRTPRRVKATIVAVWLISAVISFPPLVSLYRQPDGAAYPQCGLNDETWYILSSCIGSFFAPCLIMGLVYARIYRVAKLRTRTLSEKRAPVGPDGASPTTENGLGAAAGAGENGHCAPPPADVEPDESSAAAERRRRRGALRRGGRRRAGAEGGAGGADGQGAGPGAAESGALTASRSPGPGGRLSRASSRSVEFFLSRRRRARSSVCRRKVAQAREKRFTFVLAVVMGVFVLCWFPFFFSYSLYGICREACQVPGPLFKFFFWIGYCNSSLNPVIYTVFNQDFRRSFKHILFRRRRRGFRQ
# [7] = inhibitors of Sendai virus-induced IRF3 signaling, primary screen, TLR/RLR signaling modifier project, cell-based, Sendai virus stimulus, luciferase, 10K MLSCN set (AID 602276;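 active means inhibition at or above 50% at 10 µM; inactive means inhibition below 50%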;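 further: firefly luciferase from ISG56 promoter only with Renilla not read in this screen; 0% = Sendai virus plus DMSO and 100% = medium plus DMSO without virus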); details: HEK293 RL24 IRF3 luciferase reporter, at 10 µM, stronger effect = higher value
# [8] = inhibitors of poly I:C-induced TLR3 signaling, primary screen, cell-based, poly I:C stimulus, luciferase, 10K MLSCN set (AID 602277;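 active means inhibition of the reporter signal at or above 50%; inactive means inhibition below 50%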); details: HEK293-TLR3 RL24 IRF3 luciferase reporter, at 10 µM, stronger effect = higher value
Structure (SMILES),cell count [1],inhibition [1],inhibition of aggregation [2],nuclei count [2] [%],inhibition [3],nuclei count [3] [%],fluorescence slope [4],NADPH fluorescence slope [5],slope [6],inhibition [7],inhibition [8]
CC1CC(C)CN(CC(=O)Nc2ccc(S(N)(=O)=O)cc2)C1 (stereo not drawn),368,1.4% (inactive),-27.5% (inactive),113,30.9% (inactive),96.7,-0.517 (inactive),-3e-05 (inactive),0.00537 (inactive),7.84% (inactive),12.5% (inactive)
Cc1ccccc1NS(=O)(=O)c1cc(C(=O)N2CCCC2)ccc1C,481,-7.1% (inactive),16.1% (inactive),86.1,9.5% (inactive),94.2,-0.601 (inactive),-3.9e-05 (inactive),0.00473 (inactive),-10.7% (inactive),6.74% (inactive)
O=S(=O)(Nc1cccnc1)c1ccc2c(c1)OCCO2,337,10.2% (inactive),5.2% (inactive),88.2,16.8% (inactive),92,-0.393 (inactive),-4.2e-05 (inactive),0.00465 (inactive),13.5% (inactive),17.6% (inactive)
CN(C(=O)c1ccc(S(=O)(=O)NC2CCCC2)cc1)C1CCCCC1,685,2% (inactive),-3.6% (inactive),103,-141% (inactive),117,-0.455 (inactive),1.5e-05 (inactive),0.0047 (inactive),-13.3% (inactive),-0.726% (inactive)
O=C(Nc1c(C(=O)NCc2ccco2)cnn1-c1ccccc1)c1ccc(F)cc1,400,6.3% (inactive),12.1% (inactive),81.6,-23.9% (inactive),89.1,-0.294 (inactive),-2.8e-06 (inactive),0.00584 (inactive),-1.86% (inactive),15.1% (inactive)
CC(=O)Nc1sc2c(c1C#N)CCCCC2,349,0.8% (inactive),12.1% (inactive),78.3,-76.6% (inactive),115,-0.396 (inactive),-5.5e-05 (inactive),0.00723 (inactive),-1.89% (inactive),-4.1% (inactive)
CC1CN(c2nc3ccccc3nc2C(C#N)C(=O)OC2CCCCC2)CC(C)O1 (stereo not drawn),382,-6.2% (inactive),-28.8% (inactive),116,-12.3% (inactive),111,-0.364 (inactive),2.4e-05 (inactive),0.0019 (active),15.1% (inactive),22.4% (inactive)
C=CCNc1oc(-c2cccc3ccccc23)nc1C#N,365,-0.4% (inactive),9.2% (inactive),98.8,-110% (inactive),97.4,-0.0687 (active),1.5e-06 (inactive),0.00477 (inactive),-4.72% (inactive),-35.7% (inactive)
O=C(NCc1ccco1)C1CCN(c2ccc(N3CCOCC3)nn2)CC1,633,1.6% (inactive),4.1% (inactive),92.4,-70.8% (inactive),110,-0.387 (inactive),8e-06 (inactive),0.00458 (inactive),-14.1% (inactive),-20.9% (inactive)
CC(C)c1ccc(CNc2ccc(N3CCOCC3)cc2)cc1,700,-11.3% (inactive),-26.2% (inactive),117,-54.6% (inactive),119,-0.316 (inactive),-4.8e-05 (inactive),0.00466 (inactive),-21.7% (inactive),-43.5% (inactive)
Fc1ccc(-c2nnc3ccc(N4CCCC4)nn23)cc1,662,0.5% (inactive),-1% (inactive),97.7,-61.6% (inactive),120,-0.56 (inactive),2e-05 (inactive),0.00653 (inactive),3.21% (inactive),-61.2% (inactive)
COCCCNC(=O)CSc1nc2ccc(N3CCOCC3)cc2c(=O)n1CCc1ccccc1,369,-1.6% (inactive),-0.2% (inactive),104,17% (inactive),113,-0.558 (inactive),1.6e-05 (inactive),0.00582 (inactive),-0.853% (inactive),-8.93% (inactive)
Cc1cccc(N2CCN(Cc3c(C)n(C)n(-c4ccccc4)c3=O)CC2)c1C,451,0.5% (inactive),9.8% (inactive),92.6,-29.6% (inactive),124,-0.465 (inactive),5.9e-05 (inactive),0.00748 (inactive),13.4% (inactive),18.5% (inactive)
CC(=O)c1ccc(NC(=O)c2cc(CC(C)C)on2)cc1,572,-2.3% (inactive),23.3% (inactive),97.8,-3% (inactive),104,-0.606 (inactive),-2.3e-06 (inactive),0.00654 (inactive),-32.2% (inactive),-78% (inactive)
Cc1[nH]c2c(C)cccc2c(=O)c1Br,440,6.7% (inactive),12.7% (inactive),106,30.1% (inactive),85.5,-0.584 (inactive),-7.5e-05 (inactive),0.0031 (inactive),14.8% (inactive),7.69% (inactive)
O=C(CN1C(=O)c2ccccc2S1(=O)=O)Nc1ccc(S(=O)(=O)N2CCCCCC2)cc1,727,-2.6% (inactive),-11.1% (inactive),99.9,-91.2% (inactive),107,-0.489 (inactive),-5.4e-05 (inactive),0.00568 (inactive),4.06% (inactive),19.5% (inactive)
CCN1C(=O)/C(=C2\C=Cc3ccccc3N2CC)OC1=S,695,-8% (inactive),0.5% (inactive),8.3,16.6% (inactive),107,-0.334 (inactive),-4.6e-05 (inactive),0.00379 (inactive),4% (inactive),-8.93% (inactive)
CC(=O)N(CCc1ccccc1C)Cc1cc2cc3c(cc2[nH]c1=O)OCO3,251,12.1% (inactive),1.2% (inactive),86.1,-68.1% (inactive),116,-0.592 (inactive),-6.2e-05 (inactive),0.00459 (inactive),8.48% (inactive),15.6% (inactive)
CN(CC(=O)N1CCCCC1)S(=O)(=O)c1cccc2cccnc12,792,4.3% (inactive),9.7% (inactive),112,-53.1% (inactive),124,-0.531 (inactive),-1e-05 (inactive),0.00551 (inactive),3.62% (inactive),25.4% (inactive)
Cc1c(Cl)cccc1NC(=O)CCN1CCCCC1,329,-1.3% (inactive),-7.5% (inactive),112,-67.3% (inactive),133,-0.514 (inactive),3e-05 (inactive),0.00469 (inactive),17.5% (inactive),20% (inactive)
CCN(CC)CCOC(=O)c1cccc(OC)c1,249,4.3% (inactive),-8.4% (inactive),114,16.1% (inactive),98.7,-0.638 (inactive),-2.4e-05 (inactive),0.00412 (inactive),6.23% (inactive),14.4% (inactive)
O=C1CCCCCC1C1(O)C(=O)Nc2ccccc21 (stereo not drawn),349,10% (inactive),-6% (inactive),101,-26.3% (inactive),116,-0.424 (inactive),4e-05 (inactive),0.00358 (inactive),9.01% (inactive),29% (inactive)
CCN1C(=C2C(=O)c3ccccc3C2=O)C=Cc2ccccc21,347,23.3% (active),-4% (inactive),107,-27.1% (inactive),117,-0.284 (inactive),-1.4e-05 (inactive),0.00581 (inactive),-14.8% (inactive),-27.9% (inactive)
Cc1cc(C)n(C(=O)CCCCCC(=O)n2nc(C)cc2C)n1,440,5.5% (inactive),1.5% (inactive),116,-195% (inactive),116,-0.524 (inactive),8.7e-06 (inactive),0.0053 (inactive),18.5% (inactive),26.3% (inactive)
Cc1noc(/C=C/N(C)C)c1S(=O)(=O)N1CCCC(C(=O)NC2CCCCC2)C1 (stereo not drawn),625,11.7% (inactive),7.9% (inactive),93.6,34.5% (inactive),62.5,-0.566 (inactive),1.6e-05 (inactive),0.0069 (inactive),16.1% (inactive),14.8% (inactive)
CC(C)CCSc1nc2c(c(=O)[nH]c(=O)n2C)n1CCCc1ccccc1,618,-5.9% (inactive),26.4% (inactive),103,-34.8% (inactive),120,-0.414 (inactive),-4.8e-05 (inactive),0.00519 (inactive),10.3% (inactive),29.8% (inactive)
CCOC(=O)C1CCN(C(=O)CN(Cc2ccccc2)S(C)(=O)=O)CC1,370,2.3% (inactive),-32.7% (inactive),102,-78.2% (inactive),115,-0.422 (inactive),-5.7e-05 (inactive),0.00496 (inactive),10% (inactive),7.77% (inactive)
CON(C)c1nc(Oc2ccc(=O)[nH]n2)nc(N(C)C)n1,678,-6.2% (inactive),-9.5% (inactive),85.9,-48.5% (inactive),101,-0.351 (inactive),1.4e-05 (inactive),0.00477 (inactive),16.3% (inactive),19.3% (inactive)
